# In PubChem BioAssay AID463173 (ICCB-Longwood Screening Facility, Harvard Medical School, 2010):
# The campaign covered roughly 52,000 compounds. About 1,700 (3.3%) were called active. The sample as a whole holds a higher share of actives than the screen did. Values without a mark were called inactive. No stated cut-off is given here; in the data, active means survival mostly below about 52% (no sharp cut-off); inactive means mostly above about 56%.
# System: Wild type
# Assay: S. aureus survival, RN4220 and DeltatarO strains – OD600, teichoic acid synthesis inhibitors, primary screen (AID 463173)
# Settings: S. aureus RN4220 wild type/DeltatarO growth, OD600, 18 h, hits give low values, screened at 18.75 µg/mL (by protocol)
row,SMILES,survival
1,CCOC(=O)CSc1nc2c([nH]c3ccccc32)c(=O)n1-c1ccc(OCC)cc1,80%
2,Cc1ccc(-c2noc(CN(C(=O)c3ccc(C(C)(C)C)cc3)C(C)C)n2)cc1,-1% (active)
3,CC1CCN(C(=O)c2cc(-c3ccc(Br)cc3)on2)CC1,78%
4,COc1cccc(-c2cn3ncsc3n2)c1,80%
5,COc1ccc(-n2c(-c3ccc(C)cc3)cc3c2CC(C)(C)CC3=O)c(OC)c1,96%
6,O=C(CCn1nnc(-c2cccs2)n1)NC1CCCCC1,115%
7,COCCNC(=O)C(=O)NCC(c1ccc2c(c1)OCO2)N1CCOCC1 (centres undefined),-3% (active)
8,Cc1ccn2c(Nc3ccc(F)cc3)c(-c3ccccn3)nc2c1,79%
9,CC(C)N(Cc1nc(-c2ccc(Cl)cc2)no1)C(=O)c1ccc(C(C)(C)C)cc1,0% (active)
10,Cc1cccc(NC(=O)c2cc3c(=O)n(Cc4cccnc4)ccc3nc2C)c1,-3% (active)
11,Cc1ccc(CSCC(=O)N2CCN(c3ccccc3F)CC2)cc1,45%
12,COc1ccc(OC)c(NC(=O)C2=C(C)C(=O)OC23CCCCCC3)c1,129%
13,N=C1SCC(=O)N1c1ccc(Cl)cc1,124%
14,CCOC(=O)c1cc(-c2ccccc2)n(CCC(=O)NCCc2ccc(C)cc2)c1C,73%
15,CCCc1nn2c(=O)cc(COC(=O)c3cccc(NC(=O)c4ccc(OCC)cc4)c3)nc2s1,-2% (active)
16,CCCCOc1ccccc1CC1C(=O)Nc2ccc(Br)cc21 (centres undefined),3% (active)
17,Cc1ccc(CNc2ncnc3c2nnn3C)cc1,49%
18,COc1ccc(-c2cc(C(F)(F)F)nc(NCCc3ccccc3)n2)cc1OC,81%
19,CCCC(=O)Nc1nnc(SCc2cc(=O)c3cc(C)ccc3[nH]2)s1,70%
20,CC1CCc2c(sc3nnn(Cc4ccccc4)c(=O)c23)C1 (centres undefined),0% (active)
21,Cn1cc(CN(C(=O)Nc2ccc(Cl)c(Cl)c2)C2CCCCC2)c2ccccc21,60%
22,COC(=O)C1(C)NC(c2ccccc2C)C2C(=O)N(C)C(=O)C21 (centres undefined),98%

row,SMILES,survival
1,CCCCN(CCCC)CCNC(=O)CN1C(=O)CSc2ccc(S(=O)(=O)N3CCCCC3)cc21,110%
2,CCOc1ccc(NC(=O)CN2CCN(CC(=O)Nc3ccccc3OCC)CC2)cc1,81%
3,Cc1cc(Cl)ccc1NC(=O)CCCn1nc(C)c2c(C)n(-c3ccccc3)nc2c1=O,118%
4,COc1ccc(NC(=O)c2sc3nc(C)c(C(=O)Nc4ccc(Cl)cc4)c(-c4ccc(Br)cc4)c3c2N)cc1,75%
5,COc1ccccc1-c1nn(CCC(=O)Nc2ccccc2)c2nc(C)cc(C)c12,86%
6,O=C(CCn1ccc2cc(S(=O)(=O)N3CCCC3)ccc21)NCc1ccccc1Cl,14% (active)
7,O=C(CSc1nnc(-c2ccc(Br)cc2)n1-c1ccccc1)c1ccccc1,97%
8,CC(C)c1ccc(NS(=O)(=O)c2ccc3nc(-c4ccccc4)[nH]c3c2)cc1,63%
9,c1coc(-c2nc3ccccn3c2Nc2ccc3c(c2)OCCO3)c1,70%
10,CCC(C)n1c(SCC(=O)Nc2ccccc2C(=O)OC)nc2ccsc2c1=O (centres undefined),-1% (active)
11,CCC(CO)NC(=O)C(=O)Nc1c2c(nn1-c1ccc(F)cc1)CSC2 (centres undefined),87%
12,CCOc1ccc(CC(=O)NCCc2csc3nc(-c4ccccc4F)nn23)cc1,119%
13,CCCOc1ccccc1C1C(C(=O)Nc2ccccc2)=C(C)Nc2nnnn21 (centres undefined),134%
14,Cc1c(Cl)cccc1NC(=O)CSc1nc2ncccc2o1,1% (active)
15,O=c1c(S(=O)(=O)c2ccc(Cl)cc2)cn(Cc2ccc(F)cc2)c2ccc(F)cc12,130%
16,COc1ccc(-c2[nH]c(-c3ccccc3)nc2SCC(=O)NC2CCCC2)cc1,80%
17,Cc1ccccc1Cn1c(CN2CCC(C(=O)NCc3ccc(Cl)cc3)CC2)cc2ccccc21,60%
18,Cc1ccc(OCC(=O)Nc2cccc(OCc3cc(=O)n4cccc(C)c4n3)c2)cc1C,124%
19,Cc1ccc(-n2nc(C(=O)Nc3ccc(C)c(F)c3)c(=O)n(C)c2=O)cc1,68%
20,Cc1cc(=O)[nH]c(SCC(=O)N(c2ccccc2)c2ccccc2)n1,103%
21,Cc1ccc2oc(=O)c3cc(C(=O)Nc4ccc(F)cc4F)sc3c2c1,80%
22,COc1ccc(CNc2oc(-c3ccc(COc4ccc(OC)cc4)o3)nc2C#N)cc1,129%

row,SMILES,survival
1,COc1ccc(C)cc1NC(=O)CN1C(=O)CSc2ccc(S(=O)(=O)N3CCCC3)cc21,93%
2,Cc1ccnc(NC(=O)c2c(C)oc3ncn(CC(C)C)c(=O)c23)c1,69%
3,O=C(NCC1CCN(Cc2cccc(Cl)c2)CC1)Nc1cc(Cl)ccc1Cl,-1% (active)
4,CC1CCCN(S(=O)(=O)c2ccc(N)cc2)C1 (centres undefined),109%
5,CC(=O)C1=C(c2ccc(C)cc2)N(C(C)=O)n2c(nnc2-c2ccccc2)S1,134%
6,CC(C)CCOc1ccc(Cn2c(=O)oc3ccccc32)cc1,121%
7,O=C(Cn1c(=O)sc2ccccc21)Nc1ccc(O)cc1,103%
8,CC(C)(C)c1ccc(C(=O)NCC(c2ccco2)S(=O)(=O)c2ccccc2)cc1 (centres undefined),70%
9,CCOc1cc(CNC(=O)c2ccc(Cn3c(=O)c4cccn4c4cccnc43)cc2)ccc1OC,86%
10,Cc1n[nH]c(C)c1N1C(=O)c2cccc3c(N4CCCCC4)ccc(c23)C1=O,116%
11,CCCCn1c(SCc2ccccc2C)nc2ccsc2c1=O,136%
12,CCc1ccc(C(=O)c2cn(Cc3ccccc3)c3cc(OC)c(OC)cc3c2=O)cc1,97%
13,CCOc1ccc(S(=O)(=O)N(CC(=O)NCc2ccccc2OC)c2ccccc2)cc1,58%
14,COc1cc(Cl)c(C)cc1NC(=O)c1cnc2c(-c3cccc(C)c3)c(C)nn2c1C,14% (active)
15,O=S(=O)(NCc1ccc(F)cc1)c1ccc2[nH]c3c(c2c1)CCCCC3,55%
16,CC(NC(=O)c1ccccc1)c1n[nH]c(=S)n1C (centres undefined),109%
17,O=C(NCCSc1c(-c2ccc(Br)cc2)[nH]c2ccccc12)c1ccc(S(=O)(=O)N2CCOCC2)cc1,84%
18,COc1ccc(-n2c(=O)c3c(c4cc(OC)ccc4n3C)n(CC(=O)NCC3CCCO3)c2=O)cc1 (centres undefined),83%
19,CC(C)(C)c1cn2ccc3ccccc3c2n1,113%
20,CCCc1nn2c(=O)cc(COC(=O)c3ccc(NC(=O)COc4ccc(F)cc4)cc3)nc2s1,10% (active)
